Among all 6,200 compounds or so, about 2,900 (47%) were called active. So high a share suggests a set chosen from earlier hits. This is one part of the list. A number with no mark means an inactive call. No stated cut-off is given here; in the data, active means inhibition above about 50%; inactive means the rest.
Experiment: Mycobacterium tuberculosis growth inhibition, primary screen (AID 1259343)
Conditions: inhibition: at 10 µM, stronger effect = higher value; outcome: 10 uM

| SMILES | inhibition |
| --- | --- |
| Cc1ccc(-c2ccsc2C(=O)NS(=O)(=O)N2CCCCC2)cc1 | 20.7% |
| COc1ccc(CC(=O)Nc2cc(C)nn2-c2nc(C)c(C)c(=O)[nH]2)cc1 | -19.9% |
| COCC(C)C1CCN(C(=O)CC23CC4CC(CC(C4)C2)C3)CC1 (configuration not stated) | -13.6% |
| CCCn1ccnc1SCC(=O)NC(=O)NC12CC3CC(CC(C3)C1)C2 | 32.7% |
| O=C(c1cc(COc2cccc(C(F)(F)F)c2)on1)N1CCC(c2ccncc2)CC1 | 64.9% (active) |
| Fc1ccccc1OCC1CCCN(Cc2nc(CC3CC3)no2)C1 (configuration not stated) | 19.6% |
| C=CC[P+](N(CCC)CCC)(N(CCC)CCC)N(CCC)CCC | 80% (active) |
| Cc1ccc2c(=O)c(-c3cccc(C(F)(F)F)c3)coc2c1 | 57.7% (active) |
| COc1ccc(F)cc1Oc1ccc2c(C3CC3)noc2n1 | 30% |
| CCCc1cc(C(=O)N2C[C@H]3CC=C(C)C[C@H]3C2)ccn1 | 76% (active) |
| Clc1ccccc1-c1nnc(SCc2ccccc2)o1 | 74.3% (active) |
| CC(C)(C)c1ccc(C=NOCc2ccc([N+](=O)[O-])cc2)cc1 | -20.2% |
| COc1cccc(OC)c1OCCCOc1ccc(C)cc1Cl | 47.8% |
| CN(C)C(=O)CSc1nnc(-c2ccc(Br)cc2)o1 | 78.2% (active) |
| O=C(C=Cc1ccc(F)cc1)NCc1ccco1 | 29.9% |
| CN(C)c1ccc2cc(NC(=O)C3CC(=O)N(C4CCCC4)C3)ccc2n1 (configuration not stated) | 87.7% (active) |
| CCCC(=O)Oc1c(S(=O)(=O)c2ccc([N+](=O)[O-])cc2)c(C)nn1-c1ccccc1 | 28.6% |
| Cc1nnc2sc(COc3ccc(Cl)cc3Cl)nn2c1=O | 78.4% (active) |
| NCC(=O)Nc1ccc(-c2cccc3ccsc23)cc1F | 7.93% |
| N#Cc1ccc(Nc2ccc(N3CCCC3)c(F)c2)nc1 | 48.8% |
| O=C(CC1CCS(=O)(=O)C1)Nc1ccc(F)c(-n2cccc2)c1 (configuration not stated) | 58.4% (active) |
| Cn1c(=NN=C2CCCc3ccccc32)sc2ccccc21 | 85.9% (active) |

| SMILES | inhibition |
| --- | --- |
| COC(=O)COc1ccc2c(=O)c(Oc3ccc(OC)cc3)coc2c1 | 8.04% |
| CCOC(=O)NC(n1ccnc1)C(F)(F)C(F)(F)C(F)(F)C(F)F (configuration not stated) | 15.8% |
| O=C1c2ccccc2-c2nc3nonc3nc21 | 103% (active) |
| O=C(CCl)N1CCN(c2ccccc2F)CC1 | 97.1% (active) |
| COc1ccc(OCC(=O)Nc2cc(C3CC3)nn2-c2nc(C)cc(=O)[nH]2)cc1 | -5.9% |
| COc1ccc(CNC(=O)c2ccc(-c3cccc(Cl)c3)s2)cc1 | 54.9% (active) |
| CCOc1ccc(NC(=O)CSc2nc(=O)n3ccccc3n2)cc1 | 2.8% |
| O=C(NC(=S)Nc1cc(Cl)c(Cl)cc1Cl)C1CC1 | 82.6% (active) |
| CCN1CCN(Cc2ccc(-c3cc4c(N[C@H](C)c5ccccc5)ncnc4[nH]3)cc2)CC1 | 16.6% |
| Cc1c(-c2ccccc2)[nH]c2c(CNc3nccc(N)n3)cc(Cl)cc12 | 25.5% |
| Cc1nc(-n2nc(C3CC3)cc2NC(=O)c2ccccc2F)[nH]c(=O)c1C | -15.9% |
| COC(=O)C(C)Sc1ncnc2c1nnn2-c1ccc(F)cc1 (configuration not stated) | 76.7% (active) |
| Cc1ccccc1N1CCN(C(=O)CCc2nnc(CCCc3ccccc3)o2)CC1 | 26% |
| Cc1[nH]n(-c2ccc(Cl)cc2)c(=O)c1C1=C(c2c[nH]c3ccccc23)C(=O)N(Cc2ccc(F)cc2)C1=O | 61.5% (active) |
| Cc1ccc(Nc2nc(C)c([N+](=O)[O-])c(N3CCOCC3)n2)c(C)c1 | 2.59% |
| COc1ccc(C)cc1-c1csc(NC(=O)C(C)C)n1 | 11.6% |
| O=C(COc1ccccc1)NN=Cc1ccc(Br)cc1 | 89.4% (active) |
| Nc1ccn(-c2ccc(Cl)c(Cl)c2)n1 | 96.1% (active) |
| CN=c1scc(-c2cccc(Br)c2)n1N=Cc1ccncc1 | 13.7% |
| Cc1cc(C(=O)Nc2nc(C(C)(C)C)cs2)c(C)o1 | 60.2% (active) |
| COCCN=c1scc(-c2ccc(OC(F)F)cc2)n1N=Cc1ccc(OC)cc1 | 63.2% (active) |
| O=C(NCC(F)(F)F)c1cc(-c2ccc(Cl)cc2)n[nH]1 | 72.2% (active) |

| SMILES | inhibition |
| --- | --- |
| CCc1cc(=O)[nH]c(-n2nc(C)cc2NC(=O)c2ccco2)n1 | 100% (active) |
| C=C(C#N)C(O)c1ccc(-c2ccccc2)cc1 (configuration not stated) | 27.8% |
| COc1ccc(OCCN(C)S(=O)(=O)c2ccc3c(c2)CCC3)cc1 | 48% |
| Cc1cc(OCC2CN(C(=O)COc3ccccc3C)CCO2)ccc1Cl (configuration not stated) | 50.9% (active) |
| Oc1ccc2oc3c(c2c1)CCCC3 | 44.4% |
| S=c1[nH]nc(COc2ccc(Cl)cc2)o1 | 91.8% (active) |
| Cc1nc(N)sc1N=Nc1cccc2ccccc12 | 4.08% |
| COc1cc(OC)cc(-c2cc3c(Nc4ccccn4)nccc3n2C)c1 | 57% (active) |
| COc1ccccc1-c1noc(CSc2nc3ccccc3o2)n1 | 89.1% (active) |
| Cc1cc(N2CCNCC2)nc(-c2cccc(C(F)(F)F)c2)n1 | 94.4% (active) |
| Cc1nc(-n2nc(-c3cccs3)cc2NC(=O)c2ccccc2Cl)[nH]c(=O)c1C | 61% (active) |
| COCCn1c(SC(C)C)nc2ccc(Br)cc2c1=O | -18.7% |
| Cc1ccc(Oc2ccc3c(C4CC4)noc3n2)cc1F | 64.9% (active) |
| COc1c(Cl)cc(NC(=O)C2CC(=O)N(C)C2)cc1Cl (configuration not stated) | 43.6% |
| O=C(NC1CCCC1)c1nc(-c2cccs2)no1 | 79.1% (active) |
| CCOc1ccc(/C=N\Nc2nc(-c3ccc(OC)c(OC)c3)cs2)cc1 | 79.8% (active) |
| CC1(C)CN(CC(=O)NCC(=O)N2CCCC2)c2cccc(Cl)c21 | -12.8% |
| Cc1cccc(Cn2nc(-c3ccc(F)cc3)c3sc(C)nc3c2=O)c1 | 94% (active) |
| O=C(NNC(=O)C1C2C=CC(C2)C1C(=O)O)c1ccc(OC2CCCC2)cc1 (configuration not stated) | 97.7% (active) |
| Cc1ccc(NC(=O)c2cc(C)n(C3CC3)c2C)c(C)c1 | 12.4% |
| Clc1ccc2nnc(-c3ccc(Br)cc3)n2n1 | 68.1% (active) |
| CC(C)CCc1nc(N2CCNCC2)c2cnn(-c3cccc(Cl)c3)c2n1 | 41.8% |

| SMILES | inhibition |
| --- | --- |
| CCS(=O)(=O)c1ccc(-c2cccc(NS(=O)(=O)c3ccc(C)cc3C)c2)nn1 | 99.5% (active) |
| CC(NC(=O)c1scnc1Cl)c1ccccc1 (configuration not stated) | 8.26% |
| Nc1ccc(N=Nc2ccccc2)c(N)n1 | 93.8% (active) |
| Cc1ccc(SCC(=O)NC23CC4CC(CC(C4)C2)C3)cc1C | -43.9% |
| CC(=O)Oc1ccc(N2C(=O)c3cccc4c([N+](=O)[O-])ccc(c34)C2=O)cc1 | 36.4% |
| CC(C)c1ccc(C#N)c(SC2CC(=O)N(c3ccc(Br)cc3)C2=O)n1 (configuration not stated) | 10.7% |
| O=C(CCc1nc(-c2ccncc2)no1)Nc1ccc(Oc2ccccc2)cc1 | 95.7% (active) |
| C=C(C)CN(C)C(=O)c1coc(COc2ccc3c(c2)OCO3)n1 | 26.6% |
| CCc1ccc(OCCCn2c(CO)nc3ccccc32)cc1 | 77% (active) |
| CCNc1nc(C(=O)N2CC3CCCC3C2)cs1 (configuration not stated) | 27.6% |
| O=c1cc(-c2ccccc2)nc2sc(Br)nn12 | 102% (active) |
| CCOC(=O)CNc1c(-c2ccccc2Cl)nc2ccc(Br)cn12 | 88.4% (active) |
| CC(C)c1ccc(O)c(NC(=S)NC(=O)c2cncc(Br)c2)c1 | 99.5% (active) |
| O=C(Cc1ccc(C(F)(F)F)cc1)Nc1ncccc1O | 82.2% (active) |
| COC(=O)CN1C(c2ccc(OC)cc2)=Nc2ccc(Br)cc2C1c1ccccc1 (configuration not stated) | 29.4% |
| CC1=NN(c2nc(C)cc(C)n2)C(=O)C1Cc1ccccc1Cl (configuration not stated) | -7.67% |
| Cc1cc(C=C2Sc3ccccc3N2C)cc(C)[n+]1-c1ccccc1 | 41.1% |
| O=S(=O)(Nc1c(F)cccc1Br)c1cc(Cl)cc(Cl)c1 | 87.1% (active) |
| CCCc1nc(CN2Cc3ccccc3-c3ccccc3C2)no1 | -15.3% |
| Fc1ccccc1-c1cnnc(NCCc2cccc(Cl)c2)n1 | 37.3% |
| COc1ccc(C2(C(=O)Nc3nc(C)c(C)s3)CCCCC2)cc1 | 91.6% (active) |
| NC(=S)Nc1ccc(Cl)cc1 | 7.09% |

| SMILES | inhibition |
| --- | --- |
| CN(Cc1nc(Cc2ccccc2Cl)no1)C1CCCCC1 | 65.6% (active) |
| CCC1C=CCN1C(=O)c1cc(COc2ccc3sc(C)nc3c2)on1 (configuration not stated) | 94.8% (active) |
| CN(C)c1cc(C(=O)NCc2ccc(Cl)s2)ccn1 | -1.2% |
| Cc1ccc(-c2nnc(-c3ccccc3N)[nH]c2=O)cc1C | 49.2% |
| Clc1ccc(-c2noc(CSc3nncs3)n2)cc1 | -30.4% |
| NC(=S)NN=Cc1ccc(C2C=CCC2)s1 (configuration not stated) | 84.9% (active) |
| Cc1oc(C)c(C(=O)NC(C)Cc2ccc(Cl)cc2)c1C (configuration not stated) | 42.4% |
| Cn1nnc2c(Nc3ccc(Nc4ccccc4)cc3)ncnc21 | 9.73% |
| O=Cc1ccc(-c2ccc(Cl)cc2Cl)[nH]1 | 91.2% (active) |
| COc1ccc2c(=O)c(Oc3ccc(Cl)cc3)coc2c1 | 0.4% |
| CC(C)OC(=O)c1ccc(NC(=O)CCCC(=O)O)cc1 | 50.8% (active) |
| Cc1nc(Cc2nnc(SCC(=O)c3ccc(Cl)s3)o2)cs1 | 9.62% |
| N#Cc1cccc(CSc2n[nH]c(=O)n2C2CC2)c1 | 3.74% |
| CSc1ccccc1NS(=O)(=O)c1ccc2ccccc2c1 | 11.2% |
| CN(Cc1cccc(O)c1)c1nccc(CCC(F)(F)F)n1 | 54.8% (active) |
| O=C(Nc1nc(OCC(F)(F)F)cnc1-c1ccc(Cl)cc1Cl)c1ccco1 | 64.5% (active) |
| CNc1nc(C)c(C(=O)c2ccc(C)cc2)s1 | 86.1% (active) |
| CC(C)=NNc1nc(Cl)c(C#N)c(Cl)c1Cl | 102% (active) |
| Cc1ccc(C(=O)c2ccc(CC(=O)O)n2C)cc1 | 52.8% (active) |
